The record followed here is PubChem BioAssay (Tox21).

Inconclusive results are not listed. Values without a mark were called inactive. Active and inactive are the calls of the source. Calls come from the whole dose curve.
% is set by controls: 0 for no effect and ±100 for the full control effect.

Peroxisome proliferator-activated receptor delta (Homo sapiens), sequence (Q03181 whole entry, looked up): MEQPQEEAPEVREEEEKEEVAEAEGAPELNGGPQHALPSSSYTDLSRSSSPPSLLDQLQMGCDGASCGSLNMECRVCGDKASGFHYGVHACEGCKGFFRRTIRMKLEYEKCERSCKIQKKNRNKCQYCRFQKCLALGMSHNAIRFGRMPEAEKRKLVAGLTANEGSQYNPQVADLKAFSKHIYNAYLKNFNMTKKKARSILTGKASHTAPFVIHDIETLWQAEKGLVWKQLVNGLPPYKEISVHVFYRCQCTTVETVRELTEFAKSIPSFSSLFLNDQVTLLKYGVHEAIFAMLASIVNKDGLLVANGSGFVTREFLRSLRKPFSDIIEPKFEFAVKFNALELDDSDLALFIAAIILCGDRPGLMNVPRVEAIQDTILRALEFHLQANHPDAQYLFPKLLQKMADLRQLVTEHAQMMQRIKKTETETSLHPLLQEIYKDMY

This assay concerns the target Peroxisome proliferator-activated receptor delta (Homo sapiens) (UniProt Q03181). As to the kind of experiment: qHTS assay to identify small molecule agonists of the peroxisome proliferator-activated receptor delta (PPARd) signaling pathway (AID 743212). Particulars: HEK293H PPARd-UAS-bla, beta-lactamase FRET ratio, 17 h; series mostly up to 62.6 µM. An excerpt: U.S. Tox21 Program National Center for Advancing Translational Sciences [NCATS] NIH Chemical Genomics Center [NCGC] U.S. Environmental Protection Agency [EPA] National Institutes of Environmental Health Sciences [NIEHS] National Toxicology Program [NTP] U.S. Food and Drug Administration [FDA] Tox21 Assay Overview: The peroxisome proliferator-activated receptors (PPARs) are lipid-activated transcription factors of the nuclear receptor superfamily with three distinct subtypes namely PPAR alpha, PPAR delta (PPARd) and PPAR gamma. All these subtypes heterodimerizes with Retinoid X receptor (RXR) and have different physiological functions. […] To identify the compounds that activate PPAR-delta signaling, GeneBLAzer PPAR delta UAS-bla HEK293H cell line (Invitrogen, Carlsbad, CA, USA) containing a beta-lactamase reporter gene under the control of an Upstream Activator Sequence (UAS) was used to screen the Tox21 compound library.
Tox21 Assay Protocol Summary: PPARd-bla cells were dispensed at 3000 cells/6uL/well in 1536-well black wall/clear bottom plates using a Multidrop Combi (Thermo Fisher Scientific, Waltham, MA) dispenser. After the assay plates were incubated at 37 C and 5% CO2 for 5 h, 23 nL of compounds dissolved in DMSO, positive controls or DMSO only was transferred to the assay plate by a Pintool station (Kalypsys, San Diego, CA). The assay plates were incubated at 37C for 17 h. After 1 uL of LiveBLAzerTM B/G FRET substrate was added using a Bioraptr Flying Reagent Dispenser (FRD) workstation (Beckman Coulter, Indianapolis, IN, USA), the plates were incubated at room temperature for 2 h, and fluorescence intensity was measured by an Envision plate reader (PerkinElmer, Shelton, CT).
On the technique in general: qHTS replaces the single test concentration by a dilution series.
As to `CO[Si](CCCOCC1CO1)(OC)OC` (stereo not given), the result was inactive.
The same measure, in the same setting: the same measure for `C1CN(CCOCCN2CCOCC2)CCO1`: “inactive”.
For `CCCCCCCCCCCCCC=O`, the activation is 0.125% [at 5.95 µM].
`OC1CCCCC1c1ccccc1` (stereo not given): the outcome was inactive.
For `N[C@@H](C(=O)N[C@@H]1C(=O)N2C(C(=O)O)=C(Cl)CS[C@H]12)c1ccccc1`, the activation was 0.732% [at 13.2 µM].
Turning to `Cn1c(N)c(N=O)c(=O)n(C)c1=O`, the result was inactive.
On to `CC(C)CNCC(C)C`, for which the result was inactive.
As to `CC(C)(c1ccc(O)cc1)c1ccc(O)cc1`, the result was inactive.
On the same count and under the same terms, the same measure for `FC1(F)C(F)(F)C(F)(F)C2(F)C(F)(F)C(F)(F)C(F)(F)C(F)(F)C2(F)C1(F)F` (stereo not given): “inactive”; for `C=C1CC[C@H]2C[C@@H]1C2(C)C`: “inactive”; for `c1ccc([C@H]2CN3CCSC3=N2)cc1`: “inactive”.
With `CCS(=O)(=O)c1ccc(OC)c(C(=O)OC)c1`, the result was inactive.
On the same count and under the same terms, the result for `CCCCCCCCCCCCCCCCC` reads “inactive”.
On to `CCCCCCCCS(=O)(=O)Cl`, for which the outcome was inactive.
Same read-out and setting: the same measure for `CCCCNC(=O)NCCCC`: “inactive”.
On the same count and under the same terms, the same measure for `CCSC(=O)N(CC(C)C)CC(C)C`: “inactive”.
On the same count and under the same terms, the same measure for `CCO/C([O-])=N/c1c[n+](N2CCOCC2)no1`: “inactive”; for `COC(=O)CCSCCC(=O)OC`: “inactive”; for `COc1ccc(CCN(C)CCCC(C#N)(c2cc(OC)c(OC)c(OC)c2)C(C)C)cc1OC` (stereo not given): “inactive”.
Take `CC(C(=O)O)c1ccc(CC2CCCC2=O)cc1` (stereo not given): the outcome was inactive.
On to `N=C(N)c1ccc(OCCCOc2ccc(C(=N)N)cc2)cc1`, for which the result was inactive.
Take `CCO[Si](CCC1CCC2OC2C1)(OCC)OCC` (stereo not given): the outcome was inactive.
On the same count and under the same terms, the result for `N=C(N)c1ccccc1` reads “inactive”; that for `CCCCCSCCCCC`, “inactive”; that for `CCOC(=O)c1ccc(C)cc1`, “inactive”.
On the same count and under the same terms, the result for `CC(C)c1cc2c(cc1S(=O)(=O)O)[C@@]1(C)CCC[C@@](C)(C(=O)O)[C@@H]1CC2` reads “inactive”; that for `NS(=O)(=O)c1cc2c(cc1Cl)NC(C1CC3C=CC1C3)NS2(=O)=O` (stereo not given), “inactive”; that for `C=COCC1CCC(CO)CC1` (stereo not given), “inactive”.
On the same count and under the same terms, the result for `CCCCC(CC)COC(=O)c1ccccc1O` (stereo not given) reads “inactive”.
Regarding `CCCCCCCCCCCCN(CCCCCCCCCCCC)CCCCCCCCCCCC`, the result was inactive.
Still for that read-out and setting: the result for `CC(C)NC(=O)NC(C)C` reads “inactive”.
On the same count and under the same terms, the same measure for `C=C(C)CS(=O)(=O)O`: “inactive”.
The same measure, in the same setting: the result for `NS(=O)(=O)c1ccc(C(=O)O)cc1` reads “inactive”; that for `CC/C=C\CCOC(C)=O`, “inactive”.
With `C=CCS(=O)(=O)O`, the result was inactive.
On to `Nc1ccccc1S(=O)(=O)O`, for which the outcome was inactive.
The same measure, in the same setting: the same measure for `COC(=O)C1=C(C)NC(C)=C(C(=O)OC)C1c1ccccc1[N+](=O)[O-]`: “inactive”; for `O=c1[nH]c(=O)n([C@H]2C[C@H](O)[C@@H](CO)O2)cc1I`: “inactive”.
Still for that read-out and setting: the same measure for `C[N+](C)(C)CC(O)CC(=O)[O-]` (stereo not given): “inactive”.
Turning to `O=C(O)CN(CCOCCOCCN(CC(=O)O)CC(=O)O)CC(=O)O`, the activation was -2.28% [at 0.55 µM].
